Source: PubChem
A selection: hits, their analogues and other compounds. The true share with any hit is near 2.7%.
F508del corr = correctors of CFTR F508del function in bronchial epithelial cells; CFBE cells, YFP halide quenching; stimulated with forskolin plus potentiator P3; % fluorescence drop versus neutral controls; activity (quench increase), % at 7.58 µM; 350,000 compounds, 0.36% hits;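 active means mean added fluorescence quench of at least 8% versus neutral control, with both replicates also reaching 8%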;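 further: cells transiently co-express mutant CFTR-F508del with the halide-sensitive YFP; corrector assay measuring rescue of mutant channel to the surface after 24 h compound exposure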
MPTP block = blocks calcium-induced mitochondrial swelling. isolated mouse mitochondria, Ca2+ swelling absorbance, 30 min. inhibition, % at 10 µM. 360,000 compounds, 1.4% hits. AID 602449;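 active means inhibition of 50% or more, scaled per plate between neutral and stimulator controls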;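 further: 0% = DMSO wells given calcium and 100% = 1 mM EGTA wells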
SKN-1 block = C. elegans SKN-1 inhibition. C. elegans VP596 Pgst-4::GFP/RFP ratio, acrylamide-induced, 24 h. inhibition, % at 21.8 µM. 360,000 compounds, 0.49% hits. AID 624304;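 active means interference check ratio from 0.5 to 1.5 plus GFP to RFP signal ratio inhibition reaching or exceeding a fixed threshold, cut at about 30% in these data, passing the limit was not always enough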
CendR NRP1 mod = alters CendR peptide binding to human NRP-1 | O14786 | inhibition, % at 25 µM | AID 602438 | FAM-RPARPAR peptide binding to NRP-1, fluorescence polarization | 360,000 compounds, 0.85% hits;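 active means inhibition or corrected inhibition above about 18%, plus a signal ratio from 0.5 to 1.5, limit read from the data, passing the limit was not always enough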
ATG4B inh = blocks human ATG4B protease cleavage of LC3 substrate. Q9Y4P1. ATG4B cleavage of LC3-PLA2, NBD-HPC fluorescence, 1 h. inhibition, % at 8.33 µM. 340,000 compounds, 0.51% hits; in the data active means inhibition above about 40%
Target sequence (Q9Y4P1 whole entry, looked up): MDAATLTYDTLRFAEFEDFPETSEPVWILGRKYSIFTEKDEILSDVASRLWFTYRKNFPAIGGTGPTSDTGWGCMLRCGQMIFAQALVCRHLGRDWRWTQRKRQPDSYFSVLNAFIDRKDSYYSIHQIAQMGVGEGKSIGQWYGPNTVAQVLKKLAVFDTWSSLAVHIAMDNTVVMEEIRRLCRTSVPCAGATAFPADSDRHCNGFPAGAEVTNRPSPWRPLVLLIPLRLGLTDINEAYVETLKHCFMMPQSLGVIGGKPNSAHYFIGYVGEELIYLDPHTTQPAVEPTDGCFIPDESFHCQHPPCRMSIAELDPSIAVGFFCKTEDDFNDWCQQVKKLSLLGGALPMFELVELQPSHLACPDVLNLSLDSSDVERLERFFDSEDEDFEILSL
* = called active by the depositor; / = no result given; ! = not confirmed by another sample.

SMILES	F508del corr	MPTP block	SKN-1 block	CendR NRP1 mod	ATG4B inh
Fc1ccc(-c2nnc(Cc3ccc(Cl)cc3)o2)cc1	0.5	1.3	44.4*	7.7	-7.8
CCN(CC)C(=O)C1CCCN(C(=O)Nc2ccc3nsnc3c2)C1 (stereo not drawn)	/	-4.5	-2.9	33.5*	0.7
O=C(NCCO)c1cccc(-c2ccc3nncn3c2)c1	-1.8	-0.7	48.5*	2.5	/
Cc1c(Br)c(O)c(Br)c(O)c1/C=N/n1c(-c2ccccc2)n[nH]c1=S	/	0.3	1.0	-55.5	68.5*
C[C@@H]1CCCCO[C@@H](CN(C)C)[C@@H](C)CN([C@H](C)CO)C(=O)c2cc(NC(=O)NC3CCCCC3)ccc2O1	-1.7	/	/	/	/
C/C(=N\NC(=O)c1cc(-c2cccs2)nc2ccccc12)c1ccccn1	11.8*	-0.5	-2.8	30.2*	-11.0
Cc1cc(Cl)cc(C)c1OCCCCN1CCOCC1	/	0.3	42.5*	5.6	0.5
CCCNC(=O)C[C@H]1CC[C@H]2[C@@H](COc3ccc(NC(=O)c4ccc5c(c4)OCO5)cc3C(=O)N2C)O1	-0.8	/	/	/	/
Cc1ccc(S(=O)(=O)N2CCCCC2CCNC(=O)C(=O)NCc2ccccc2)cc1 (stereo not drawn)	9.8*	0.7	-3.0	-4.5	-8.8
CC(C)c1ccc(NC2CCCN(C(=O)C3=NN(C)C(=O)CC3)C2)cc1 (stereo not drawn)	-3.6	-0.5	7.5	16.5	-0.8
CCCCCc1ccc(-c2cn(Cc3ccc(C)cc3)nn2)cc1	2.8	0.0	7.5	-5.7	5.4
CCC(=O)N1CC[C@@H]2[C@H]1c1cc(C#Cc3ccccc3F)ccc1N[C@@H]2CO	0.3	/	/	/	/
C[C@@H]1CN([C@@H](C)CO)C(=O)c2cc(NC(=O)C3CCCCC3)ccc2O[C@@H](C)CCCCO[C@H]1CN(C)C(=O)c1ccncc1	-2.4	/	/	/	/
Cc1ccc(CSc2ccc(-c3ccco3)nn2)cc1	1.2	1.4	8.5	4.0	0.1
CN(C)CC(=O)Nc1ccc2c(c1)[C@H]1C[C@H](CC(=O)NCc3cccc(F)c3)O[C@@H](CO)[C@H]1O2	-2.0	/	/	/	/
Cc1cc(NC(=O)CN(C)CC(=O)Nc2ccc(F)c(F)c2F)no1	1.3	0.1	3.7	2.3	-9.0
COc1cc2c(cc1OC)C(C)N(C(=O)Nc1cc(C)cc(C)c1)CC2 (stereo not drawn)	12.8*	0.4	1.8	5.3	-8.1
Clc1ccc(-c2nc(-c3ccncc3)no2)c(Cl)c1	2.9	0.3	36.5*	-4.3	-1.0
Cc1noc(C)c1NC(=O)Nc1ccc2c(c1)C(=O)N([C@H](C)CO)C[C@H](C)[C@@H](CN(C)Cc1ccc(C(=O)O)cc1)OCCCC[C@H](C)O2	-0.3	/	/	/	/
O=[N+]([O-])c1ccc(Nc2nccc(Cl)n2)cc1	0.9	1.4	44.5*	-4.0	-6.7
O=C(NCc1ccccc1)[C@@]1(CCS(=O)(=O)c2ccccc2)N=C(c2ccc(OCCCO)cc2)O[C@H]1c1ccccc1	-1.3	/	/	/	/
COc1ccc2c3c([nH]c2c1)[C@@H](CO)N(S(=O)(=O)c1cn(C)cn1)CC31CCN(Cc2ccccc2Cl)CC1	0.0	/	/	/	/
COc1ccc(C2=CC(=O)CCC2)cc1	-0.4	-1.5	0.2	39.7*	-5.1
c1ccc(CNc2ncnc3c2cnn3-c2ccccc2)cc1	/	3.7	-17.4	9.1	-2.7
O=C(NC1CCCCC1)N[C@@H]1CC[C@H](CCNS(=O)(=O)c2ccccc2)O[C@@H]1CO	-2.6	/	/	/	/
SMILES	F508del corr	MPTP block	SKN-1 block	CendR NRP1 mod	ATG4B inh
O=C(NC1CCCCC1)N[C@@H]1CC[C@@H](CCNS(=O)(=O)c2ccc(F)cc2)O[C@@H]1CO	0.7	/	/	/	/
N[C@@H](Cc1cc(I)c(Oc2cc(I)c(O)c(I)c2)c(I)c1)C(=O)O	/	/	/	/	44.9*
CCOc1ccc(C(=O)N[C@H](C(=O)Nc2cccc(S(=O)(=O)N3CCCCC3)c2)C(C)C)cc1	14.7*	1.6	-6.7	-0.7	4.5
CCOC(=O)c1sc(=S)n(C)c1NC(=O)c1ccccc1	/	2.0	5.5	-0.8	-6.3
COC/C=C/C1=CC2=CC(=O)C(C)(OC(=O)c3cnc4ccccc4n3)C(=O)C2=CN1CCCOC(C)C (stereo not drawn)	-2.3	-0.1	18.8	43.5*	-7.6
O=C(c1ccc(-c2cccc(Cl)c2)o1)N1CCN(c2ccc([N+](=O)[O-])cc2)CC1	/	0.6	20.5	28.9*	-9.6
COCC#Cc1cnc2c(c1)C(=O)N([C@H](C)CO)C[C@H](C)[C@@H](CN(C)C(C)=O)O2	-0.1	/	/	/	/
CS(=O)(=O)Nc1ccc2c(c1)[C@H]1C[C@H](CC(=O)NCc3ccncc3)O[C@@H](CO)[C@H]1O2	-4.1	/	/	/	/
CC(/C=N/Nc1ncc(C)c(=O)[nH]1)=C\c1ccccc1	/	0.9	41.4*	0.5	-2.6
Cc1cc(C(=O)CN2CCN(CC(=O)Nc3ccc(F)cc3)CC2)c(C)n1C1CC1	22.6*	0.0	5.9	3.4	-9.7
COc1ccccc1N(CC(=O)N1CCc2ccccc2C1)S(C)(=O)=O	0.1	-0.7	7.2	24.8*	-4.4
C[C@@H]1CN([C@H](C)CO)C(=O)c2cc(N(C)C)ccc2O[C@@H](C)CCCCO[C@H]1CN(C)Cc1ccc(C(=O)O)cc1	3.6	/	/	/	/
O=C(CC1C(=O)NCCN1Cc1cccc(Oc2ccccc2)c1)NCCCn1cccn1 (stereo not drawn)	2.3	0.1	6.8	23.3*	-11.5
O=C(CC1C(=O)NCCN1Cc1ccc(F)c(F)c1)NCCn1cccn1 (stereo not drawn)	1.0	-0.2	6.8	27.5*	25.6
CCS(=O)(=O)N1CC(=O)N2[C@H](CO)[C@@H](c3ccc(-c4ccccc4)cc3)[C@@H]2C1	-0.2	/	/	/	/
COc1ccc(-c2cn(CCO)c(-c3ccc(Cl)nc3)n2)cc1	-1.0	-0.7	5.8	17.5*	-5.9
Clc1ccc(Nc2ncnc3c2cnn3-c2ccccc2)cc1	1.9	8.8	37.5*	-10.3	4.9
Cc1onc(-c2c(F)cccc2Cl)c1C(=O)Nc1nc2ccccc2[nH]1	/	0.6	41.7*	-5.7	-1.2
O=C1NC[C@@H](CCCCN2C[C@H](Cc3ccccc3)N(CCc3ccc(O)cc3)C(=O)C2=O)N(Cc2ccccc2)C1=O	1.0	-1.6	2.5	18.4*	/
COc1ccc(-n2nnnc2C(c2ccccc2)N2CCN(C/C=C/c3ccccc3)CC2)cc1 (stereo not drawn)	10.4*	1.6	14.2	0.0	/
N[C@@H](Cc1cc(I)c(Oc2ccc(O)c(I)c2)c(I)c1)C(=O)O	4.9	0.1	16.9	-80.7	84.4*!
CCN(CC)S(=O)(=O)c1ccc(NC(=O)C2CC(=O)N(c3ccc4c(c3)OCCO4)C2)cc1 (stereo not drawn)	14.8*	-2.4	-0.5	-0.7	-17.5
Nc1cc2c3c(cccc3c1)C(=O)N(CCN1CCCC1)C2=O	2.3	-1.6	11.8	31.6*	-0.4
COc1cc(CCC(=O)Nc2ccc(Cl)c(C(F)(F)F)c2)cc(OC)c1OC	/	46.4	-6.9	-6.6	-4.7
C[C@H](O)C#Cc1cnc2c(c1)C(=O)N([C@@H](C)CO)C[C@H](C)[C@H](CN(C)C(=O)CN1CCOCC1)O2	-4.0	/	/	/	/
Cc1ccc2c(c1)c1c(n2CC(O)CNC(CO)(CO)CO)CCCC1 (stereo not drawn)	0.4	-1.7	2.3	5.1	1.2
O=C(Nc1ccccc1F)C1CCN(C(=O)NC2CCCCC2)CC1	-3.5	0.0	1.7	3.1	0.7
